Results on 17 molecules are retold here after PubChem BioAssay.

In experiment [1] the test system is XIP peptide (Xip251-270) binding. In words: small-molecule binders of XIP peptide, primary screen, biochemical, small-molecule microarray, fluorescence 635/667 nm, 0.1 µg/mL protein (AID 1182). The settings on record: fluorescent protein binding, 635 nm, higher = more signal, called active from +8 up or from −8 down.
The next experiment relates to XIP peptide (Xip251-270). The experiment can be described thus: small-molecule binders of XIP peptide, primary screen, biochemical, small-molecule microarray, fluorescence 635/667 nm, 0.5 µg/mL protein (AID 1183). The settings on record: small-molecule microarray binding, fluorescence 635 nm; higher = more signal.
Experiment [2] can be described thus: Plasmodium falciparum growth inhibition, primary screen, strain 3D7, DAPI fluorescence, 100 nL (AID 1184).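 Note: parasites grown inside human red blood cells in medium with human serum.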 The note with it: P. falciparum 3D7 growth, 3 d, higher = more signal.
In experiment [3] the target is Homeobox protein Hox-A13 (Mus musculus) (UniProt Q62424). The experiment can be described thus: inhibitors of HoxA13-DNA binding, primary screen, biochemical, fluorescence polarization, labeled oligonucleotide (AID 1185). The settings on record: 15 min, higher = more signal, called active from +8 up or from −8 down. In general terms: In fluorescence polarisation assays a small probe gives low polarisation when free and higher when bound to something large.
Homeobox protein Hox-A13 (Mus musculus), sequence (Q62424 whole entry, looked up): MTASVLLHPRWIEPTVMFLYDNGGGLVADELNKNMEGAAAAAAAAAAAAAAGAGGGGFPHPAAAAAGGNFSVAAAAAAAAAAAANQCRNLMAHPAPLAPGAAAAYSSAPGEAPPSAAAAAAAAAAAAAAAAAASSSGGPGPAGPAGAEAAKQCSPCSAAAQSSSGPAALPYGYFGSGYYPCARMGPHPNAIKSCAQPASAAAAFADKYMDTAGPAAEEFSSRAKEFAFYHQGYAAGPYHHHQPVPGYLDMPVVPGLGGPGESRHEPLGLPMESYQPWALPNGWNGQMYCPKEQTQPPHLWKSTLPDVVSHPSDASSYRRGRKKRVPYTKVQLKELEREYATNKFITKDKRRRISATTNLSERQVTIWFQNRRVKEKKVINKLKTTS

Experiment [4] is described as follows: inhibitors of hydroxyurea-induced Chk1 phosphorylation, primary screen, imaging, HeLa, phospho-Chk1 antibody, percent positive cells (AID 1186). The note with it: hydroxyurea-induced phospho-Chk1 immunofluorescence imaging, higher = more signal.
A short description of experiment [5]: inhibitors of hydroxyurea-induced Chk1 phosphorylation, primary screen, imaging, HeLa, phospho-Chk1 nuclear intensity (AID 1187). The note with it: hydroxyurea-induced phospho-Chk1 immunofluorescence imaging, higher = more signal.

Calls of active or inactive are those of the source. Unless noted, the rule behind the calls is not given here.

Take `CCOC(=O)C[C@H]1[C@H](OC(=O)c2cc3ccccc3oc2=O)[C@@H](NC(=O)c2ccc3ccccc3c2)c2cc(OCCCO)ccc2N1C(=O)c1ccccc1`: the composite z-score is 0.126 (inactive) in experiment [1] and 0.218 in the experiment with XIP peptide (Xip251-270). In addition, the z-score in experiment [2] is -2.17; in experiment [3] it was 0.287 (inactive); in experiment [4], 0.371 (inactive); in experiment [5], 0.632 (inactive).
As for `[N-]=[N+]=Nc1ccccc1[C@@H]1OC(c2ccc(OCCCO)cc2)=N[C@]1(CCS(=O)(=O)c1ccccc1)C(=O)N1CCCCC1`, the composite z-score is 1.32 (inactive) in experiment [1] and 0.574 with XIP peptide (Xip251-270). Also, the z-score in experiment [2] is -2.23; in experiment [3] it was -2.67 (inactive); in experiment [4], 0.0919 (inactive); in experiment [5] it was -0.121 (inactive).
As for `C=C(CCCC)C(=O)CC[C@@H](OC(=O)c1ccccc1-c1ccccc1C(=O)O)c1ccc(CO)o1`, the figures for the composite z-score (in experiment [1]; in the experiment on XIP peptide (Xip251-270)) were 0.412 (inactive) and 0.432, respectively. The z-score in experiment [2] was 1.61; in experiment [3], -5.58 (inactive); in experiment [4] it was 0.629 (inactive); in experiment [5] it was 0.717 (inactive).
`C=CCN1C(=O)[C@@]2(O[C@@H](CCO)[C@H]([Si](C)(C)c3ccc(OC)cc3)[C@H]2C)c2cc(N3C(=O)COc4ccccc43)ccc21`: the composite z-score in experiment [1] is 1.28 (inactive); in the experiment on XIP peptide (Xip251-270) it was 0.623. In addition, the z-score in experiment [2] is -2.68; in experiment [3], -4.65 (inactive); in experiment [4], -1.39 (inactive); in experiment [5] it was -0.883 (inactive).
Consider `O=C(NCc1ccccc1)[C@@H]1c2ccccc2C(=O)N(C2CCCCC2)[C@H]1c1ccc(CO)cc1`, for which the composite z-score in experiment [1] is 0.81 (inactive); in the experiment on XIP peptide (Xip251-270), 0.732. Moreover, the z-score in experiment [2] was -0.667; in experiment [3] it was -2.81 (inactive); in experiment [4], -0.13 (inactive); in experiment [5], -0.296 (inactive).
For the molecule `O=C1O[C@@H](c2ccccc2)[C@@H](c2ccccc2)N2[C@@H](c3ccc(O)cc3)[C@]3(C(=O)Nc4ccc(C#CCCO)cc43)[C@@H](C(=O)O)[C@H]12`, the results for the composite z-score (in experiment [1]; in the experiment with XIP peptide (Xip251-270)) were 0.665 (inactive) and 0.785, respectively. Moreover, the z-score is -0.63 in experiment [2], -4.56 (inactive) in experiment [3], 0.0686 (inactive) in experiment [4] and 0.632 (inactive) in experiment [5].
With `COC(=O)[C@@]1(Cc2ccccc2)[C@H]2c3cc(C(=O)N(C)C)n(Cc4cc(F)c(F)c(F)c4)c3C[C@H]2CN1C(=O)c1ccccc1`, the composite z-score is -0.218 (inactive) in experiment [1] and 0.0006 in the experiment with XIP peptide (Xip251-270). The z-score is -1.52 in experiment [2], -4 (inactive) in experiment [3], -0.217 (inactive) in experiment [4] and -0.227 (inactive) in experiment [5].
Consider `COC(=O)[C@@]1(Cc2ccccc2)[C@H]2c3cc(C(=O)N(C)C)n(Cc4ccccc4)c3C[C@H]2CN1C(=O)c1ccccc1`, for which the composite z-score in experiment [1] was 0.394 (inactive); with XIP peptide (Xip251-270), 0.225. Further, the z-score was -1.43 in experiment [2], -5.49 (inactive) in experiment [3], 1.54 (inactive) in experiment [4] and 0.928 (inactive) in experiment [5].
As for `O=C1c2ccccc2[C@](Cc2ccccc2I)(C(=O)O)[C@H](c2ccc(CO)cc2)N1Cc1ccccc1C(F)(F)F`, the results for the composite z-score (in experiment [1]; in the experiment on XIP peptide (Xip251-270)) were 0.185 (inactive) and 0.506, respectively. Moreover, the z-score is 0.33 in experiment [2], -5.85 (inactive) in experiment [3], -0.344 (inactive) in experiment [4] and -0.572 (inactive) in experiment [5].
Take `NC(=O)NCC#Cc1ccc2c(c1)[C@]1(C(=O)N2)[C@H](c2ccccc2OCCO)N2[C@H](c3ccccc3)[C@H](c3ccccc3)OC(=O)[C@H]2[C@@H]1C(=O)N1CCCCCCC1`: the composite z-score was 0.909 (inactive) in experiment [1] and 0.633 in the experiment with XIP peptide (Xip251-270). Further, the z-score in experiment [2] is -2.04; in experiment [3] it was 3.45 (inactive); in experiment [4], 0.264 (inactive); in experiment [5], 0.69 (inactive).
As for `COCC1=C([C@H](O)CCc2ccccc2)[C@H](CO)[C@@H]2C(=O)N(Cc3ccccc3)C(=O)[C@@H]2C1`, the composite z-score in experiment [1] is -0.0534 (inactive); with XIP peptide (Xip251-270), 0.155. Besides, the z-score was -0.54 in experiment [2], -5.17 (inactive) in experiment [3], -0.955 (inactive) in experiment [4] and -0.946 (inactive) in experiment [5].
`O=c1cccc(-c2ccc3ccccc3c2)o1`: the composite z-score in experiment [1] was -0.644 (inactive); in the experiment on XIP peptide (Xip251-270), -0.688. Also, the z-score in experiment [2] is 1; in experiment [3] it was -1 (inactive); in experiment [4], -0.319 (inactive); in experiment [5], -0.587 (inactive).
For the molecule `CC(=O)n1cc(C(O)C2C=CC3C(=O)N(c4ccccc4)C(=O)C3N2Nc2ccc(C#N)cc2)c2ccccc21` (configuration not stated), the composite z-score is 1.16 (inactive) in experiment [1] and 0.786 in the experiment with XIP peptide (Xip251-270). The z-score in experiment [2] is 0.429; in experiment [3], -3.54 (inactive); in experiment [4], -0.199 (inactive); in experiment [5], -0.217 (inactive).
Regarding `O=C1O[C@H](c2ccccc2)[C@H](c2ccccc2)N2[C@H]1[C@@H](C(=O)N1CCCCCCC1)[C@]1(C(=O)Nc3ccc(C#CC4=CCCCC4)cc31)[C@H]2c1ccc(O)cc1`, the composite z-score was 8.07 (active) in experiment [1] and 1 in the experiment with XIP peptide (Xip251-270). Moreover, the z-score in experiment [2] was -1.96; in experiment [3] it was 3.02 (inactive); in experiment [4], -0.323 (inactive); in experiment [5], -0.649 (inactive).
With `CC(C)CNC(=O)[C@@]1(C)c2ccccc2C(=O)N(C(C)C)[C@H]1c1ccc(CO)cc1`, the composite z-score in experiment [1] was -0.776 (inactive); in the experiment on XIP peptide (Xip251-270), -0.692. The z-score was 1.22 in experiment [2], -1.35 (inactive) in experiment [3], 0.221 (inactive) in experiment [4] and -0.0172 (inactive) in experiment [5].
Turning to `CC(C)(C)OC(=O)CC[C@@]1(C(=O)N2CCOCC2)N=C(c2ccc(OCCCO)cc2)O[C@@H]1c1ccccc1N=[N+]=[N-]`, the composite z-score in experiment [1] was 0.14 (inactive); in the experiment with XIP peptide (Xip251-270), 0.84. The z-score was -1.97 in experiment [2], -4.17 (inactive) in experiment [3], -0.496 (inactive) in experiment [4] and -0.439 (inactive) in experiment [5].
`Cc1ccc(S[C@]2(C(=O)NCC(F)(F)F)CC(=O)N(C3Cc4ccccc4C3)[C@@H]2c2ccc(CO)cc2I)cc1`: the composite z-score is 0.448 (inactive) in experiment [1] and -0.273 in the experiment with XIP peptide (Xip251-270). In addition, the z-score in experiment [2] was 0.178; in experiment [3] it was -2.85 (inactive); in experiment [4], 0.0501 (inactive); in experiment [5] it was 0.637 (inactive).
